Laboratory results from PubChem BioAssay (NCI).
This is part of a sample that, as a whole, favours compounds with a hit. Of some 83,000 tested, about 20% had one in any assay.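 The test compound was applied at a single concentration to cells in 96-well plates for 48 hours, and percent growth was recorded.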 A number with no mark means an inactive call. The source made the active and inactive calls. How the source made its calls: active means growth percent below 10; inactive means the rest.

Columns and labels:
Test in all cases: NCI-60 one-dose screen, 48 h (100 = growth as untreated, 0 = no growth, -100 = all killed)
Details in all cases: 10 µM unless noted
NCI-H23 lung = test system: NCI-H23 lung
NCI-H226 lung = test system: NCI-H226 lung
NCI-H322M lung = test system: NCI-H322M lung
HOP-62 NSCLC = test system: HOP-62 NSCLC
NCI-H460 lung = test system: NCI-H460 lung
HOP-92 NSCLC = test system: HOP-92 NSCLC
NCI-H522 lung = test system: NCI-H522 lung
A549/ATCC NSCLC = test system: A549/ATCC NSCLC
786-0 renal = test system: 786-0 renal
COLO 205 colon = test system: COLO 205 colon
DU-145 prostate = test system: DU-145 prostate
K-562 leukemia = test system: K-562 leukemia
MALME-3M melanoma = test system: MALME-3M melanoma
MDA-MB-231 breast = test system: MDA-MB-231 breast
RXF 393 renal = test system: RXF 393 renal
SF-268 CNS = test system: SF-268 CNS
SF-295 CNS = test system: SF-295 CNS
SF-539 CNS = test system: SF-539 CNS
UACC-257 melanoma = test system: UACC-257 melanoma
M14 melanoma = test system: M14 melanoma

SMILES	growth (NCI-H23 lung)	growth (NCI-H226 lung)	growth (NCI-H322M lung)	growth (HOP-62 NSCLC)	growth (NCI-H460 lung)	growth (HOP-92 NSCLC)	growth (NCI-H522 lung)	growth (A549/ATCC NSCLC)	growth (786-0 renal)	growth (COLO 205 colon)	growth (DU-145 prostate)	growth (K-562 leukemia)	growth (MALME-3M melanoma)	growth (MDA-MB-231 breast)	growth (RXF 393 renal)	growth (SF-268 CNS)	growth (SF-295 CNS)	growth (SF-539 CNS)	growth (UACC-257 melanoma)	growth (M14 melanoma)
CSc1ccc(C(=O)C[n+]2cccc(C)c2)cc1	102%	94.3%	102%	107%	109%	105%	110%	105%	100%	109%	109%	102%	96.6%	107%	107%	99.4%	98.4%	99.7%	98.2%	103%
Nc1ccc(S(=O)(=O)Nc2ccnn2-c2ccccc2)cc1	107%	106%	95%	112%	108%	97.9%	101%	97.7%	105%	109%	118%	89%	103%	102%	120%	107%	102%	103%	103%	109%
COc1ccc2c(c1)OC(N)=C(C#N)C2c1ccc(F)c(F)c1 (stereo unspecified)	48.2%	69.2%	51.4%	44.9%	14.4%	76.3%	-12.6% (active)	37.1%	41.4%	10.3%	30.4%	9.04% (active)	78.4%	44.5%	-9.6% (active)	56.7%	23.1%	14.6%	73%	18.8%
NS(=O)(=O)c1ccc(CCN2C(=O)/C(=C\c3ccc(Cl)cc3)C=C2c2ccc(Oc3ccccc3)cc2)cc1	84%	72.7%	79.2%	95.9%	69%	84.7%	56.1%	51.8%	91.1%	80%	89.4%	47.8%	82%	72.9%	70.3%	82.7%	77.3%	97.7%	92.4%	73.7%
Nc1ncnc2c1c(-c1ccc(Oc3ccccc3)cc1)nn2C[C@H]1SSC[C@H]1O	19.3%	-2.25% (active)	13.4%	20.1%	-43.6% (active)	-4.52% (active)	-31.1% (active)	-35.8% (active)	12.9%	-83.3% (active)	-22.6% (active)	-16.9% (active)	13.9%	9.82% (active)	-4.66% (active)	20.1%	20.7%	10%	1.69% (active)	-66.7% (active)
CC1CCC(C(C)C)C(NN)C1 (stereo unspecified)	106%	88%	91.2%	96%	108%	110%	70.9%	80.6%	98.8%	103%	109%	92.2%	112%	108%	115%	107%	107%	103%	78.6%	102%
CC(/C=C/C=C(\C)[C@H](O)[C@H](C)C(=O)O[C@H]1C[C@H](C)C=C2C=C[C@@]3(C)O[C@@H](O)CC(=O)[C@]3(C)[C@H]21)=C\C=C\C(=O)O	-6.25% (active)	-3.28% (active)	4.63% (active)	-3.68% (active)	2.9% (active)	-14.2% (active)	-11.8% (active)	3.63% (active)	1.96% (active)	-55.9% (active)	4.82% (active)	5.89% (active)	-57% (active)	19.8%	-49.5% (active)	7.59% (active)	2.34% (active)	-15.9% (active)	2.06% (active)	-51.3% (active)
CC1=C[S+](c2ccccc2)c2cccc3cc4ccccc4c1c23 (stereo unspecified)	5.3% (active)	-21.7% (active)	21.5%	-42.6% (active)	-32.6% (active)	-59.6% (active)	-95.7% (active)	-8.79% (active)	-80% (active)	-89.5% (active)	-10.8% (active)	-27.2% (active)	-41.2% (active)	-10.4% (active)		-38.7% (active)	-0.638% (active)	-88.2% (active)	-88.8% (active)	-64.4% (active)
O=C1CN(CCN2CC(=O)NC(=O)C2)CC(=O)N1	95.9%	94.7%	84.3%	93.4%	117%	72.3%	97.1%	101%	97.1%	118%	90.7%	106%	94.5%	102%		108%	85.9%	118%	104%	94.8%
O=[N+]([O-])c1ccc(NS(=O)(=O)c2cc(Cl)ccc2Cl)c2ccccc12	32.5%	65.7%	68.4%	65.7%	46.6%	8.11% (active)	10.1%	89.5%	62.9%	73.6%	73%		43.2%	71%	42.6%	47.9%	37.7%	44.9%	33.7%	45.4%
CN(C)C(=O)Nc1nc2cc(Cl)c(Cl)cc2[nH]1	11.4%	30.4%	39.9%	-38.6% (active)	2.78% (active)	75.3%	-58.1% (active)	3.32% (active)	-66.2% (active)	-12.9% (active)	4.55% (active)	-10% (active)	47.4%	46.1%		36.5%	9.99% (active)	-24.7% (active)	17%	-66.9% (active)
Cc1cn(C2CC(F)C(CO)O2)c(=O)[nH]c1=O (stereo unspecified)	90.3%	95.9%	85.9%	88.4%	51.8%	69%	86%	84.7%	87.3%	116%	108%	58.3%	85.1%	98.3%		103%	76.8%	107%	91.8%	89%
COc1cc(NC(=O)c2cc(OC)c3ccn(C)c3c2)cc2c1C[C@]1(C)CC[C@@H](O)C(C)(C)[C@H]1O2	79.9%	106%	90.4%	46.1%	49.2%	44.6%	76.1%	63.6%	-1.08% (active)	51.7%	71.5%	20.2%	49.9%	57.7%		66.7%	-39.6% (active)	20.3%	62.2%	23.7%
CC1(C)N=C(N)N=C(N)N1c1cccc(CCCCc2ccccc2)c1	10.8%	25.9%	21.6%	-23.5% (active)	0.878% (active)	-30.8% (active)	-42.1% (active)	-6.95% (active)	-48.4% (active)	-84.7% (active)	31.1%	-44.7% (active)	-1.54% (active)	45.4%		10.8%	3.96% (active)	4.72% (active)	-34.8% (active)	6.98% (active)
C=C1C(=O)O[C@H]2[C@H]1CC/C(COC(=O)c1ccc(Br)cc1)=C\CC[C@@]1(C)O[C@@H]21	32.6%	-55.8% (active)	60.5%	25.8%	25.7%	-73% (active)	-78.1% (active)	16.2%	-61% (active)	-67.2% (active)	-33.7% (active)		-54.1% (active)	-56% (active)	-86% (active)	24.6%	63.7%	-76.3% (active)	50.3%	-22.8% (active)
O=C1C(SCCO)=C(SCCO)C(=O)N1c1ccc(-c2ccccc2)cc1	88.9%	74.9%	124%	91.5%	108%	39.9%	-61.3% (active)	105%	82.3%	-56.5% (active)	27.1%	-0.074% (active)	-44.5% (active)	95%		41.1%	103%	104%	-5.64% (active)	85.7%
